Measurements published in PubChem BioAssay (NCATS).
Results filed as inconclusive are left out. Unmarked numbers belong to inactive results. The source made the active and inactive calls. The call rests on the fitted dose curve; in most records, active means well fitted inhibition curve with a large enough effect; inconclusive means small, poorly fitted or top-dose-only effect; inactive means no such curve, though single readings can be large or run the other way.

test: qHTS for Inhibitors of ATXN expression: Validation (AID 588378); conditions: cell-based ATXN2 expression reporter assay, luminescence; series mostly up to 57.1 µM; activity change, negative = inhibition: at the top concentration; further: nearly all actives have a fitted effect of over 75% in size
Text: Spinocerebellar ataxia type 2 (SCA2) is a multisystem neurodegenerative disease caused by a dominantly-acting mutation leading to expansion of a polyQ domain in the ataxin-2 protein (ATXN2). SCA2 patients develop progressive ataxia and later lose function in other neuronal systems. Prominent parkinsonian signs develop in some patients. Similar to many neurodegenerative disorders, no symptomatic or disease-modifying treatments are known.
The primary objective of project is to identify compounds inhibiting ATXN2 expression and to test them for efficacy in SCA2 mouse models. To this end, in a collaboration between Dr. Daniel Scoles and scientists at NCGC, a cell-based assay adapted to high-throughput screening has been developed to screen the NIH Molecular Libraries Small Molecule Repository (MLSMR).
NIH Chemical Genomics Center [NCGC]
NIH Molecular Libraries Probe Centers Network [MLPCN]
Assay Submitter (PI): Stefan Pulst and Daniel Scoles, University of Utah
4 ul of HEK293-ATXN2-FFLuc cell suspension (TBD cells/microL in phenol-red free DMEM) are dispensed into Greiner white solid bottom 1536-well assay plates, yielding a final well density of TBD cells/well. Plates are incubated for 2 hrs at 37 degrees C in 5% humidified CO2 to allow cell attachment. Compounds are then transferred via Kalypsys pin tool equipped with 1536-pin array (10nl slotted pins, V&P Scientific, San Diego, CA). In addition, duplicate serial dilutions of the control compounds ChemBridge 5553825, a previously identified ATXN2 expression inhibitor, and a known luciferase inhibitor, are pin-transferred. After incubation at 37 degrees C in 5% humidified CO2 for 24 hrs, CellTiter-Fluor reagent (1 ul) (Promega, Madison, WI) is then added and plates are incubated for 30 minutes, before being transferred to a ViewLux high-throughput CCD imager (PerkinElmer), wherein single end-point fluorescence measurements are acquired using the 405 nm excitation/525 nm emission filter set to assess cell viability. Next, Bright-Glo luciferase substrate detection reagent (3 ul) (Promega, Madison, WI) is added to each well and incubated for an additional 5 minutes. Luminescence is then measured on the ViewLux imager equipped with a clear emission filter using a 2 sec exposure.
On the % scale 0 is the no-effect control and ±100 the full control effect; potency means the concentration at half of the fitted maximal effect.

SMILES | activity change, negative = inhibition | Potency
O=Nc1c(-c2c(O)[nH]c3cc(Br)ccc23)[nH]c2ccccc12 | 12.9% | –
O=C1c2ccccc2-c2n[nH]c3cccc1c23 | -8.34% | –
Oc1ccc(-c2nc(-c3ccc(F)cc3)c(-c3ccncc3)[nH]2)cc1 | 2.08% | –
O=C1c2c(O)cc(O)cc2OC(c2ccc(O)c(O)c2)C1O (centres undefined) | 5.84% | –
C[C@H](Cc1ccc(O)c(O)c1)[C@@H](C)Cc1ccc(O)c(O)c1 | – | 22.4 µM (active)
Cc1cccc(C#Cc2ccccc2)n1 | 64.5% | –
CNC[C@H](O)c1ccc(O)c(O)c1 | -10.5% | –
Nc1nc(N)c(N=O)c(OCC2CCCCC2)n1 | 7.27% | –
O=c1cc(N2CCOCC2)oc2c(-c3ccccc3)cccc12 | 29.3% | –
OC(CN1CCN(c2cccc(Cl)c2)CC1)C(c1ccccc1)c1ccccc1 (centres undefined) | -4.42% | –
O=C(O)c1cccnc1Nc1cccc(C(F)(F)F)c1 | 35.5% | –
Cc1cc(O)c2c(c1)C(=O)c1cc(O)cc(O)c1C2=O | 13% | –
C[C@@H](N)C1CCC(C(=O)Nc2ccncc2)CC1 (some centres undefined) | -3.25% | –
COc1ccc2cc([C@H](C)C(=O)O)ccc2c1 | -14.1% | –
NC(=NCc1ccccc1)NC(=O)c1nc(Cl)c(N)nc1N | -24.9% | –
COc1cc2nc(N3CCN(C(=O)C4CCCO4)CC3)nc(N)c2cc1OC (centres undefined) | 25.9% | –
O=c1c(O)c(-c2ccc(O)cc2O)oc2cc(O)cc(O)c12 | -16.3% | –
CCOC(=O)C(C)Oc1cccc2c(=O)n(CC(=O)Nc3ccc4c(c3)OCCO4)ccc12 (centres undefined) | 1.71% | –
COc1ccccc1N1CCN(CCN(C(=O)C2CCCCC2)c2ccccn2)CC1 | -16.8% | –
O=C(c1ccccc1)c1ccc2n1CCC2C(=O)O (centres undefined) | 24.2% | –
Oc1ccc2ccccc2c1SSc1c(O)ccc2ccccc12 | -11.3% | –
O=c1ccc2ccc(O)c(O)c2o1 | -25.3% | –
NNc1nncc2ccccc12 | 16.1% | –
COc1cc2c(cc1OC)C1CC(=O)C(CC(C)C)CN1CC2 (centres undefined) | 7.11% | –
O=C(CCc1ccc(O)cc1)c1c(O)cc(O)cc1O | -3.48% | –
O=C1NC(=O)C(c2ccccc2[N+](=O)[O-])=C1Nc1ccc(O)c(Cl)c1 | 7.83% | –
NCCCCNCCCN | 14.8% | –
CC1(C)NC(=O)N(c2ccc([N+](=O)[O-])c(C(F)(F)F)c2)C1=O | -12.1% | –
Nc1nc(OCc2ccccc2)c2[nH]cnc2n1 | 1.47% | –
